# Values joined by “and” are separate entries in the source; they are usually repeats but may differ in a detail not shown here. Equal values may be shown once. Values without a mark were called inactive. Inconclusive results are not listed. A call without a number means that no potency is given here. Active and inactive are the calls of the source. Unless noted, calls come from the whole dose curve; as a rule, active = well fitted curve in the direction sought with a large enough effect; inconclusive = small, poorly fitted or top-dose-only effect, or another doubt; inactive = no such curve, though single readings can be large; an effect the other way counts as inactive or inconclusive.
# Assays:
# [1] = Drug repurposing screens with cells derived from glioblastoma tumor samples (AID 1345199); settings: GBM patient neurospheres viability, ATP luminescence, 48 h; note: nearly all actives have a fitted effect of over 40% in size; note: potency is the fitted concentration of half-maximal effect
# Summary of the method: (§1)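 Primary testing used CD133+ neurospheres from four GBM patients, seven concentrations, 48 h exposure and ATP-based viability; confirmation added three slower-growing patient lines.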
# [2] = system: MKL-2; experiment: qHTS assay to identify novel small-molecules to repurpose for Merkel cell carcinoma treatment (AID 1296009); settings: MCC and control cell lines, CellTiter-Glo viability, 72 h; series mostly up to 46 µM; note: nearly all actives have a fitted effect of over 60% in size
# Summary of the method: (§2)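 Viability readout: ATP luminescence (CellTiter-Glo) after 72 hr drug exposure at 37 degree celsius. Dose-response format was 8 points for NPC and 11 points for MIPE; data normalized to in-plate controls.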
# [3] = system: UISO; experiment: as above; settings: MCC and control cell lines, CellTiter-Glo viability, 72 h; series mostly up to 46 µM
# Summary of the method: as §2
# [4] = system: WaGa; experiment: as above; settings: MCC and control cell lines, CellTiter-Glo viability, 72 h; series mostly up to 46 µM
# Summary of the method: as §2
# [5] = system: C33A; experiment: Primary qHTS to identify gynecologic anti-cancer compounds using libraries of approved drugs and bioactive compounds (AID 1345084); settings: Gynecologic cancer cell panel viability, ATPlite luminescence, 48 h; series mostly up to 57.5 µM; note: nearly all actives have a fitted effect of over 55% in size; note: potency is the fitted concentration of half-maximal effect
# Summary of the method: (§3)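 ATP-based viability (ATPlite), 1,000 cells/well, 16 h pre-incubation, 48 h compound at 37 C, 5% CO2, 15 min RT before read.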
# [6] = system: CASKI; experiment: as above; settings: Gynecologic cancer cell panel viability, ATPlite luminescence, 48 h; series mostly up to 57.5 µM
# Summary of the method: as §3
# [7] = system: Es-2; experiment: as above; settings: Gynecologic cancer cell panel viability, ATPlite luminescence, 48 h; series mostly up to 57.5 µM
# Summary of the method: as §3
# [8] = system: HeLa; experiment: as above; settings: Gynecologic cancer cell panel viability, ATPlite luminescence, 48 h; series mostly up to 57.5 µM
# Summary of the method: as §3
# [9] = system: Hek293T; experiment: as above; settings: Gynecologic cancer cell panel viability, ATPlite luminescence, 48 h, control line for the selectivity index; series mostly up to 57.5 µM
# Summary of the method: as §3
# [10] = system: JEG-3; experiment: as above; settings: Gynecologic cancer cell panel viability, ATPlite luminescence, 48 h; series mostly up to 57.5 µM
# Summary of the method: as §3
# [11] = system: PA-1; experiment: as above; settings: Gynecologic cancer cell panel viability, ATPlite luminescence, 48 h; series mostly up to 57.5 µM
# Summary of the method: as §3
# [12] = system: SKOV3; experiment: as above; settings: Gynecologic cancer cell panel viability, ATPlite luminescence, 48 h; series mostly up to 57.5 µM
# Summary of the method: as §3
# [13] = system: Tov-21-G; experiment: as above; settings: Gynecologic cancer cell panel viability, ATPlite luminescence, 48 h; series mostly up to 57.5 µM
# Summary of the method: as §3
# [14] = system: Tov112D; experiment: as above; settings: Gynecologic cancer cell panel viability, ATPlite luminescence, 48 h; series mostly up to 57.5 µM
# Summary of the method: as §3
# [15] = system: astro; experiment: Drug repurposing screens with cells derived from glioblastoma tumor samples (AID 1345199); settings: viability, ATP luminescence, 48 h; series mostly up to 45.9 µM; note: nearly all actives have a fitted effect of over 40% in size; note: potency is the fitted concentration of half-maximal effect
# Summary of the method: as §1
# [16] = system: OV90; experiment: Primary qHTS to identify gynecologic anti-cancer compounds using libraries of approved drugs and bioactive compounds (AID 1345084); settings: Gynecologic cancer cell panel viability, ATPlite luminescence, 48 h; series mostly up to 57.5 µM; note: nearly all actives have a fitted effect of over 55% in size; note: potency is the fitted concentration of half-maximal effect
# Summary of the method: as §3
# [17] = target: Nuclear receptor subfamily 1 group I member 2 (Rattus norvegicus) (UniProt Q9R1A7); experiment: qHTS assay for small molecule activators of the rat pregnane X receptor (rPXR) signaling pathway (AID 651751; call rule not given here); settings: rPXR reporter cells, luciferase (One-Glo), 24 h
# Nuclear receptor subfamily 1 group I member 2 (Rattus norvegicus), sequence (Q9R1A7 whole entry, looked up): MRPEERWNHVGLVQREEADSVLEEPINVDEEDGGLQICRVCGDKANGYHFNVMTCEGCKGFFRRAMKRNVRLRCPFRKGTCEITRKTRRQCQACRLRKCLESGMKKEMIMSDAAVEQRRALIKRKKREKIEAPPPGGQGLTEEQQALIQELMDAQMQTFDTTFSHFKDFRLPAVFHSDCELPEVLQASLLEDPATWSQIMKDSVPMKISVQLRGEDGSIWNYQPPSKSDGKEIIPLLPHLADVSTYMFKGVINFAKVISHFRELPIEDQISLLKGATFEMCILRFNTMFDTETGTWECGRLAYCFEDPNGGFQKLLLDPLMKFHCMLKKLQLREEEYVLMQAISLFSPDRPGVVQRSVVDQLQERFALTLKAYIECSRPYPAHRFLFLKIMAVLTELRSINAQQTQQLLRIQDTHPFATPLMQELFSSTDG
# [18] = at 45.9 µM (top of the series), tumour line B
# [19] = at 45.9 µM (top of the series), tumour line D
smiles,measurement,setting,value
CN(C)CCOc1ccc(/C(=C(/CCCl)c2ccccc2)c2ccccc2)cc1,"activity, negative = cell killing","[1]; at 46.1 µM (top of the series), tumour line C",-18.9%
same,Potency,[1]; tumour line A,8.91 µM (active)
same,Potency,[1]; tumour line D,12.6 µM (active)
CN(C)CCCSc1ccccc1NC(=O)/C=C/c1ccccc1,outcome,[2],inactive
same,outcome,[3],inactive
same,outcome,[4],inactive
same,Potency,[5],inactive
same,Potency,[6],inactive
same,Potency,[7],inactive
same,Potency,[8],inactive
same,Potency,[9],inactive
same,Potency,[10],inactive
same,Potency,[11],inactive
same,outcome,[12],inactive
same,Potency,[13],inactive
same,outcome,[14],inactive
same,"activity, negative = cell killing",[1]; [18],-25.4%
same,Potency,[1]; tumour line A,10 µM (active)
same,Potency,[15],inactive
CC(=O)Oc1cccc2c1C(=O)c1c(OC(C)=O)cc(C(=O)O)cc1C2=O,outcome,[2],inactive
same,outcome,[3],inactive
same,Potency,[5],inactive
same,Potency,[7],inactive
same,Potency,[8],inactive
same,Potency,[10],inactive
same,outcome,[14],inactive
same,"activity, negative = cell killing",[1]; [18],-17.6%
same,"activity, negative = cell killing",[1]; [19],-16.7%
same,Potency,[15],inactive
O=C(O)CCC(=O)c1ccc(-c2ccccc2)cc1,outcome,[2],inactive
same,outcome,[3],inactive
same,outcome,[4],inactive
same,Potency,[5],inactive
same,Potency,[6],inactive
same,Potency,[7],inactive
same,Potency,[8],inactive
same,Potency,[9],inactive
same,Potency,[10],inactive
same,Potency,[16],inactive
same,Potency,[11],inactive
same,outcome,[12],inactive
same,Potency,[13],inactive
same,outcome,[14],inactive
same,"activity, negative = cell killing","[1]; at 20 µM (top of the series), tumour line C",-5.86%
same,"activity, negative = cell killing","[1]; at 21.2 µM (top of the series), tumour line B",-10%
same,"activity, negative = cell killing","[1]; at 21.2 µM (top of the series), tumour line D",-17.7%
same,Potency,[15],inactive
CSc1nc2cc(Oc3cccc(Cl)c3Cl)c(Cl)cc2[nH]1,"activity, negative = cell killing",[1]; [18],-12.6%
Oc1ccc(/C=C/c2cc(O)cc(O)c2)cc1,outcome,[3],inactive
same,Potency,[7],25.1 µM (active)
same,Potency,[13],22.4 µM (active)
same,Potency,[15],4.47 µM (active)
same,max response,[17],-2.85% and -10.8%
C#C[C@]1(O)CC[C@@H]2[C@H]3CCC4=CC(=O)CC[C@H]4[C@H]3C(=C)C[C@@]21CC,"activity, negative = cell killing",[1]; [18],2.86%
same,"activity, negative = cell killing",[1]; [19],-28.7%
same,Potency,[1]; tumour line A,22.4 µM (active)
